Compound activity deposited in PubChem BioAssay by National Center for Advancing Translational Sciences (NCATS).
Shown are actives, neighbours in structure and some others; about 12% of the full set was active somewhere.
JMJD2A Tudor inh = JMJD2A Tudor domain (human) inhibition; O75164; AlphaScreen JMJD2A-Tudor / H3K4me3 peptide binding; Potency, µM (series often up to 114 µM), for the others: at the top dose activity change, negative = inhibition, most hits filed as inhibitors; 4.4% of 390,000 active; AID 504339; note: % is set by controls: 0 for no effect and ±100 for the full control effect; nearly all actives have a fitted effect of over 50% in size
G9a block = blocks human histone lysine methyltransferase G9a. Q96KQ7. G9a H3K9 monomethylation, AlphaScreen, 2 h. Potency, µM (top dose mostly 102 µM), without a hit: at the highest dose activity, negative = inhibition, actives largely listed as inhibitors. 8.8% of 350,000 active; note: % is set by controls: 0 for no effect and ±100 for the full control effect; nearly all actives have a fitted effect of over 75% in size
Target sequence (Q96KQ7 913-1193 limits assumed): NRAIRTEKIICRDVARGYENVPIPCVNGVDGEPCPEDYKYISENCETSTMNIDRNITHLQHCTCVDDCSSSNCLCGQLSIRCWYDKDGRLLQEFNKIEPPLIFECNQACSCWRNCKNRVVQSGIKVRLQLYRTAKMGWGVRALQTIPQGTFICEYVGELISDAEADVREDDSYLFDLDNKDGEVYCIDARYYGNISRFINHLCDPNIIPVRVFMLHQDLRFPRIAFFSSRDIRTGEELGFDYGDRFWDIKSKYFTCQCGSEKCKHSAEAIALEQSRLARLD
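AlphaScreen detection with an anti-monomethyl H3K9 antibody quantified product after a 2 h room-temperature reaction containing 500 nM biotinylated H3K9 peptide, 20 µM SAM and 20 nM enzyme, which had been preincubated 15 min with compound.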
Sfp PPTase inh = inhibitors of Bacillus subtilis Sfp phosphopantetheinyl transferase; Biochemical Sfp PPTase activity, qHTS; 3.5% of 310,000 active; Potency, µM, inactives show largest response in the series, negative = inhibition, hits mostly inhibitors; Q9F4F7; AID 1490;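 note: the enzyme is Sfp with the accession as filed and its product quenches rhodamine fluorescence; 0% = enzyme reaction without inhibitor and -100% = no enzyme wells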
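Fluorescence-quenching assay: 15 nM Sfp-PPTase preincubated 15 min at room temperature with compound, then 5 uM rhodamine-CoA and 12.5 uM BHQ-2-labelled YbbR peptide added. Fluorescence (ex 525/em 598 nm) read at start and after 30 min; difference gives rate.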
BAZ2B block = blocks human BAZ2B. AlphaScreen BAZ2B-H3K14Ac peptide displacement. Potency, µM (doses to about 114 µM), without a hit: at the top dose activity change, negative = inhibition, usual class: inhibitors. 4.4% of 360,000 active. AID 504333; note: % is set by controls: 0 for no effect and ±100 for the full control effect; nearly all actives have a fitted effect of over 60% in size
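Multi-concentration screen (max 110 uM) measuring displacement of acetylated histone H3 peptide from BAZ2B by AlphaScreen, using 50 nM protein, 50 nM peptide and 10 ug/mL streptavidin donor plus Ni-chelate acceptor beads.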
HP1b chromo inh = inhibitors of HP1-beta chromodomain binding to methylated histone tails | P83916 | AlphaScreen HP1-beta / biotin-H3K9me3 peptide binding | Potency, µM (top dose mostly 114 µM), inactives show top-dose activity change, negative = inhibition, most hits filed as inhibitors | 0.56% of 390,000 active; note: nearly all actives have a fitted effect of over 70% in size
Target sequence (P83916 whole entry, looked up): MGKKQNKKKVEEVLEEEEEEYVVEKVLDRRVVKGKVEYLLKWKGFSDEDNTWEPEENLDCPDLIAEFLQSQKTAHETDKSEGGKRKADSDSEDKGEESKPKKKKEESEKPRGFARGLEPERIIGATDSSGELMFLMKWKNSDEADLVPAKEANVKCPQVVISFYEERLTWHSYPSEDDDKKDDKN
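AlphaScreen: HP1-beta (50 nM) preformed 30 min with biotin-H3(1-18)K9me3 peptide (50 nM) in PBS pH 7.4, 0.01% Tween-20. Compound added for 30 min at RT, then streptavidin donor/nickel chelate acceptor beads (10 ug/mL) for 30 min.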
Starred values were filed as active, the others as inactive; ? = inconclusive; / = not tested or not shown; [ ] = remark or other dose. Calls come from the whole dose curve; as a rule, active = well fitted curve in the direction sought with a large enough effect; inconclusive = small, poorly fitted or top-dose-only effect, or another doubt; inactive = no such curve, though single readings can be large; an effect the other way counts as inactive or inconclusive. Potency is the fitted concentration of half-maximal effect.

SMILES	JMJD2A Tudor inh	G9a block	Sfp PPTase inh	BAZ2B block	HP1b chromo inh
CCc1ccccc1NC(=O)CN1C(=O)c2cccnc2Oc2ccc(Cl)cc21	-24.4%	-35.5%[59 µM]	/	-5.2%	28.1%
CN(Cc1ccccc1)C(=O)COC(=O)c1cc2ccccc2oc1=O	-12.4%	/	/	/	27.6%
Cc1c(Br)c(O)c(Br)c2sc(=O)oc12	44.7µM*	3.55µM*	2.82µM*	?	28.2µM*
O=S(=O)(c1ccc(NC(=S)NCc2ccco2)cc1)N1CCCCC1	-31.0%	56.2µM*	9.3%	-38.4%	-7.1%
Cc1cccc(C)c1Nc1nnc(SCC(=O)Nc2ncc(C(F)(F)F)cc2Cl)s1	25.1µM*	2.24µM*	-11.9%	-7.1%	-17.4%
O=C(CCc1nc2ccccc2n1-c1ccccc1)NCCO	1.7%	17.0%[59 µM]	13.8%	0.9%	53.7%
Cc1ccc(-c2nc(C)c(CCNC(=O)C(=O)Nc3cc(C)ccc3C)s2)cc1	-16.8%	5.3%[59 µM]	/	2.1%	13.1%[57 µM]
Cc1cc(C(=O)COC(=O)C2=COCCO2)c(C)n1-c1cccc(F)c1	-34.4%	56.2µM*	/	?	-16.9%
CCN(CC)C(=O)CSc1nnc(-c2ccccn2)n1-c1ccc(C)c(C)c1	?	-6.6%[59 µM]	7.7%	44.7µM*	49.6%
CCOC(=O)c1sc2nc(SCC(=O)NCc3ccco3)n(Cc3ccccc3)c(=O)c2c1C	-30.4%	-1.0%[59 µM]	-4.3%	13.1%	21.2%
Cc1ccc(C(=O)COC(=O)c2cccc(NC(=O)c3ccc(Cl)cc3Cl)c2)cc1	9.7%	-25.1%[59 µM]	/	-0.9%	46.2%
CCOC(=O)C[C@H]1c2ccccc2S(=O)(=O)N1Cc1cccc(C(F)(F)F)c1	13.8%	/	/	/	60.8%
Cc1c([N+](=O)[O-])cc(C(=O)Oc2cccc(C(=S)N3CCOCC3)c2)cc1[N+](=O)[O-]	-31.3%	15.8µM*	9.7%	?	13.1%
COc1ccc(C(=O)N2CCC3(CCCN(Cc4ccccc4)C3)CC2)cc1	/	2.0%[12.7 µM]	26.7%	/	/
COc1ccc2c(Sc3ccccc3)c(C(=O)N3CCC(C)CC3)[nH]c2c1	-7.0%	-49.5%[59 µM]	/	4.3%	40.4%
COc1ccc(CCN2C(=O)N(c3ccc(F)cc3)C(=O)C2CC(=O)Nc2ccc(OC)cc2)cc1 (centres undefined)	-23.8%	-1.5%[59 µM]	/	-10.3%	16.4%
N#Cc1ccc(COn2nnc3ccccc32)cc1	-10.1%	89.1µM*	21.7%	3.7%	43.8%
O=C(COc1ccc([N+](=O)[O-])cc1)Nc1nc(-c2ccccn2)cs1	28.2µM*	35.5µM*	/	56.2µM*	9.1%
NS(=O)(=O)c1ccc(NC(=S)NCc2ccco2)cc1	-29.1%	3.16µM*	20µM*	?	?
O=C(N/N=C/C=C/c1cccc([N+](=O)[O-])c1)C(O)c1ccccc1 (centres undefined)	-2.0%	20.0%[0.501 µM]	14.6%	-2.3%	32.7%
O=C(Cn1c(N2CCN(c3ccccc3)CC2)nc2ccccc21)c1ccccc1	-4.5%	50.1µM*	-2.8%	-10.6%	14.1%
O=S(=O)(c1ccc2c(c1)OCCO2)N1CCN(S(=O)(=O)c2ccc(F)c(F)c2F)CC1	-9.6%	/	/	/	/
Cc1ccc(S(=O)(=O)N2CCN(C3CC4CCC3C4)CC2)cc1 (centres undefined)	14.1µM*	8.91µM*	-26.9%	31.6µM*	31.6µM*
Cc1ccc(S(=O)(=O)NCC(=O)N/N=C/c2ccc(Cl)cc2Cl)cc1	-24.1%	11.0%	44.7µM*	-10.4%	12.4%
Cc1ccsc1CN1CCN(c2ccccn2)CC1	1.78µM*	?	-11.4%	50.1µM*	-52.9%
SMILES	JMJD2A Tudor inh	G9a block	Sfp PPTase inh	BAZ2B block	HP1b chromo inh
COC(=O)c1ccc(NC(=S)NCc2ccco2)cc1	-20.5%	50.1µM*	5.7%	?	10.4%
CC(C)CNC(=O)C(=O)NN=C1CCCCCC1	-8.2%	14.4%	10.0%	3.7%	26.6%
CN(CCCC[C@H](CNCc1ccc(-c2ccccc2)cc1)N1C[C@H](c2ccccc2)N(CCc2ccc(Cl)c(Cl)c2)C(=O)C1=O)Cc1ccc(-c2ccccc2)cc1	/	?	22.4µM*	?	/
Cc1ccc(/C=N/N2CCN(C3c4ccccc4-c4ccccc43)CC2)s1	-33.8%	79.4µM*	16.7%	-11.4%	-8.8%
COc1ccc(/C=C2/SC(=S)N(CCCC(=O)Nc3ccccc3C(=O)O)C2=O)cc1	?	79.4µM*	27.2%	?	-32.1%
COc1ccc(OC)c(C(=O)c2ccccc2)c1	-2.5%	1.8%[59 µM]	8.4%	8.2%	32.1%
N#Cc1c(F)cccc1NCCCn1ccnc1	-14.8%	/	/	/	29.5%
Cc1ccc(SCC(=O)Nc2ccc3c(c2)C(=O)N(C)C3=O)cc1	-11.7%	66.1%	7.4%	-5.8%[57.1 µM]	19.7%
O=C(Nc1ccc(-c2cccc(F)c2)cc1)C1CCCN(Cc2ccccn2)C1 (centres undefined)	?	0.5%	7.0%	?	28.9%
CCOC(=O)N1CCN(C(=O)CNC2CCCCCCC2)CC1	31.6µM*	31.6µM*	-22.5%	50.1µM*	28.5%
c1cncc(-c2nccc(-n3ccnc3)n2)c1	/	/	3.4%	/	/
CCSC1=C(C#N)C(c2ccccc2OC)CC(=O)N1 (centres undefined)	-10.3%	-2.7%[59 µM]	2.0%	-4.2%	29.7%
CN1CCc2c(sc3c2C(=O)NC(c2ccc(C(C)(C)C)cc2)N3)C1 (centres undefined)	?	8.91µM*	/	-16.7%	6.6%
C/C(=N\NC(=O)c1ccc(CN2CCc3ccccc3C2)cc1)c1ccccc1O	?	18.0%	9.7%	2.82µM*	25.3%
CC(C)c1nnc(NC(=O)CCS(=O)(=O)c2ccccc2)s1	6.5%	?	10.7%	?	30.6%
Nc1ccc(SCc2cccnc2)cc1	-17.7%	44.7µM*	-8.2%	21.3%	-1.9%
N#Cc1c(SCc2c(Cl)cccc2Cl)nc(N)[nH]c1=S	-24.2%	41.2%[12.7 µM]	/	?	19.9%
COc1ccc(OC)c(S(=O)(=O)N2CCN(CC(O)COc3ccc(C#N)cc3)CC2)c1 (centres undefined)	-21.1%	19.3%	15.8%	-19.0%	17.4%
CCOc1ccc(CNC(=O)c2cccc(NC(=O)N3CCSc4ncccc43)c2)cc1	-11.7%	?	/	-22.4%	25.6%
COc1ccc(NC(=O)c2sc3nc(N4CCCC4)c4c(c3c2N)CC(C)(C)OC4)cc1	-5.1%	/	10µM*	-7.0%	35.5%
Cc1ccc(S(=O)(=O)Oc2ccccc2/C=C2\SC(=O)NC2=O)cc1	-17.5%	50.1µM*	17.5%	?	24.6%
COCCn1c(-c2ccc(Br)cc2)csc1=Nc1cccnc1	44.7µM*	39.8µM*	-3.5%	11.2µM*	?
COc1ccc2c(-c3ccc(OCCN4CCOCC4)cc3)c(-c3ccccc3OC)sc2c1	?	/	/	/	-17.0%
